According to PubChem BioAssay:
Activity calls are given as the source filed them.

biological target: Dihydroorotate dehydrogenase (quinone), mitochondrial (Plasmodium falciparum (isolate 3D7)) (UniProt Q08210); assay: inhibition of P. falciparum DHODH – biochemical, C-terminal His tag, absorbance 600 nm, primary screen (AID 1175); conditions: PfDHODH enzyme, DCIP absorbance 600 nm; higher = more signal, called active from +8 up or from −8 down;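 also: recombinant parasite enzyme with a five histidine tag at its C terminus; test concentration not given here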
Sequence (Q08210 whole entry, looked up): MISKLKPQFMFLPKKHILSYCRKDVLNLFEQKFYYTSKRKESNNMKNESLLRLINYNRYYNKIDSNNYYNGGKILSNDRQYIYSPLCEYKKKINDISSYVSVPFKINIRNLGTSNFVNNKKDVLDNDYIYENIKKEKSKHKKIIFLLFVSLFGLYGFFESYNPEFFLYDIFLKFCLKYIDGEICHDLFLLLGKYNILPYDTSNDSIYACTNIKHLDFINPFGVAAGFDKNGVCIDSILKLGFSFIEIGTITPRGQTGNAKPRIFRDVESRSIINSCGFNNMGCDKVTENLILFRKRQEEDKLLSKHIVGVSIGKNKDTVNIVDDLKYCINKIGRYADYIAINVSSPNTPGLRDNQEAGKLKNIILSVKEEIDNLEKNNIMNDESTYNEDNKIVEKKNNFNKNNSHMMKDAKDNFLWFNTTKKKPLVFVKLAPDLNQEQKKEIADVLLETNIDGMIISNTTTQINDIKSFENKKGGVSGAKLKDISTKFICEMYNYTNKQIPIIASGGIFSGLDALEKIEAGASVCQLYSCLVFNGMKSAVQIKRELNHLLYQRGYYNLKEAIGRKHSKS

Composite z-score, inactive:
CN1C(=O)[C@]2(CCS(=O)(=O)c3ccccc3)N=C(c3ccc(OCCCO)cc3)O[C@@H]2c2ccccc21 0.349, C=CCC(OC(C)=O)[C@@H]1[C@@H](N(Cc2cccc3ccccc23)C(=O)c2cccc3ccccc23)c2cc(OCCCO)ccc2N1C(=O)Cc1ccc2ccccc2c1 (some centres not stated) -0.373, CCCCNC(=O)c1ccc(C#C[Si](C)(C)C)c(OC(C)=O)c1 -1.4, CCOC(=O)C1=CC[C@@H](c2ccccc2Cl)N(S(=O)(=O)c2ccc(C)cc2)[C@H]1c1cccc(OC)c1 0.0463, Cc1ccc(F)cc1S(=O)(=O)N[C@@H]1CCN(Cc2ccc3c(c2)OCO3)C1 0.171, C#CCN(C/C=C/c1ccccc1)[C@H](CO[Si](C)(C)C(C)(C)C)c1ccccc1 -0.26, N[C@@H](Cc1ccccc1)Cn1cc(C2(O)CCCCC2)nn1 -0.0324, COCCOC(=O)N1C(=O)[C@@]2(c3cc(C#CCC(C(=O)OC)C(=O)OC)ccc31)[C@H](c1ccc(OCCO)cc1)N1[C@H](c3ccccc3)[C@H](c3ccccc3)OC(=O)[C@H]1[C@@H]2C(=O)N1CCCCCCC1 0.551, COc1ccc(NC(=O)O[C@H]2[C@H](OC(=O)Nc3ccc4c(c3)OCO4)[C@H](OC(=O)Nc3ccc4c(c3)OCO4)[C@@H](OC)O[C@@H]2CO)cc1 0.229, COc1ccc(NN2C(C(O)c3cc(C(F)(F)F)cc(C(F)(F)F)c3)C=CC3C(=O)N(C4CCCCC4)C(=O)C32)cc1 (configuration not stated) -0.0132, COCCOC(=O)N1C(=O)[C@@]2(c3cc(C#Cc4ccc(OC)cc4)ccc31)[C@H](C(=O)Nc1nc3ccccc3s1)[C@H]1C(=O)O[C@H](c3ccccc3)[C@H](c3ccccc3)N1[C@@H]2c1ccccc1OCCO -0.882, C=C(COC)/C(=C/C[C@H](OC(=O)c1ccncc1)c1ccc(OCCO)cc1)c1cc(C(=O)OC)ccc1OC -1.46, COc1ccc([Si](C)(C)[C@H]2[C@H](CCO)O[C@@]3(C(=O)N(Cc4ccccc4)c4ccc(N(C=O)c5ccccc5)cc43)[C@@H]2C)cc1 -0.363, C=CC[C@]1(C(=O)OC)N=C(c2ccc(OCCCO)cc2)O[C@H]1c1ccccc1N=[N+]=[N-] 0.823, COc1ccccc1CN1C(=O)c2ccccc2[C@](Cc2ccccc2I)(C(=O)NCCCN(C)C)[C@@H]1c1ccc(CO)cc1 -0.572, CC1CC/C=C\[C@H]2OC34C=CCN(c5ccc(Cl)cc5)C(=O)[C@H]3N(CCCO)C(=O)[C@]4(C)C2C(=O)O1 (some centres not stated) 1.44, CC[C@H](C)C(=O)O[C@H]1CC[C@]2(C)C3=C(CCC2C1(C)C)[C@]1(C)CC[C@H]([C@H](C)CCCC(C)C)[C@@]1(C)CC3 (some centres not stated) 0.454, CCOC(=O)C[C@H]1[C@H](OC(=O)c2cc3ccccc3oc2=O)[C@@H](NC(=O)C2CCCCC2)c2cc(OCCCO)ccc2N1C(=O)Cc1ccc(OC)cc1 0.427, CC(C)C(=C=CC[C@@H](O)c1cccc(OCCO)c1)CCO -1.1, C=C(COC)/C(=C/C[C@H](OC(=O)c1ccncc1)c1cccc(OCCO)c1)c1cnc2ccccc2c1 -5.24, CC(C)CNC(=O)[C@@H]1c2ccccc2C(=O)N(Cc2ccccc2)[C@H]1c1ccc(CO)cc1 0.13, C=C(COC)C(=O)CC[C@@H](OC(C)=O)c1ccc(OCCO)cc1 -5.2, CCCCC(=C=CC[C@H](O)c1ccc(OCCO)cc1)C[C@H](O)c1ccccn1 -2.06, CC(C)c1ccc(NN2C(C(O)C(C)C)C=CC3C(=O)N(c4ccccc4)C(=O)C32)cc1 (configuration not stated) 0.974, COCCOC(=O)N1C(=O)[C@@]2(c3cc(C#CC4=CCCCC4)ccc31)[C@H](C(=O)N1CCN(c3ncccn3)CC1)[C@H]1C(=O)O[C@H](c3ccccc3)[C@H](c3ccccc3)N1[C@@H]2c1ccccc1OCCO 0.598, CC(C)C(=C=CC[C@@H](O)c1ccccc1OCCO)C[C@@H](O)c1cc(Cl)cc(Cl)c1O -2.32, COc1ccc(C(O)C2C=CC3C(=O)N(C)C(=O)C3N2Nc2ccc([N+](=O)[O-])cc2[N+](=O)[O-])cc1OCc1ccccc1 (configuration not stated) 0.37
